Experimental data: PubChem BioAssay
Entries with a potency or affinity are not part of this list. Records with an inconclusive call do not appear. Calls of active or inactive are those of the source. Unless noted, the rule behind the calls is not given here.

What was measured:
[1] = cytotoxicity in PAX8-dependent RMG-1 cells, dose response, cell-based, cherry-pick (AID 687029;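 active = signal drop whose fitted half-maximal concentration is at most twice the top valid dose, in every test run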;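 note: cells exposed to compound for 96 hours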)
[2] = cytotoxicity in IOSE-T80 ovarian epithelial cells, dose response, selectivity assay for PAX8 inhibitor project, cell-based, cherry-pick (AID 687032;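 active = fitted half-maximal concentration for viability loss no higher than twice the top valid dose, in every repeat run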;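 note: cells exposed to compound for 96 h before reading; 0% = neutral control wells and -100% = 2 µM mitoxantrone kill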)
[3] = inhibitors of CMV-promoter luciferase reporter, dose response, counter-screen for Pax8 inhibitor project, cell-based, HEK293, luminescence, dry powder (AID 743020;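 active = signal-lowering compounds whose fitted half-maximal concentration is at or below twice the top tested dose in every run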;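 note: HEK293 cells stably expressing the CMV luciferase reporter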)
[4] = non-specific cell cytotoxicity, dose response, cytotoxicity control for PAX8 inhibitor project, plate reader, dry powder samples (AID 743021)
[5] = IGROV1 ovarian cancer cell cytotoxicity, dose response, PAX8 inhibitor project, plate reader, dry powder samples (AID 743043);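 note: more negative means fewer viable cells or more cytotoxicity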
[6] = NIH:OVCAR-3 ovarian cancer cell cytotoxicity, dose response, PAX8 inhibitor project, plate reader, dry powder samples (AID 743044); details: max activity: at 35 µM, stronger effect = lower value unless noted
[7] = IOSE-T80 ovarian epithelial cell cytotoxicity, dose response, cytotoxicity control for PAX8 inhibitor project, plate reader, dry powder samples (AID 743045);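 note: 0% = neutral control median and -100% = positive control median; more negative values mean more cell killing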
[8] = A2780 ovarian cancer cell cytotoxicity, dose response, cytotoxicity control, plate reader, dry powder samples (AID 743046);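 note: 0% = neutral control wells and -100% = cytotoxic reference compound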
[9] = cytotoxicity in OVCAR8 ovarian cancer cells, dose response, PAX8 project, cell-based, plate reader, dry powder samples (AID 743197)

Measured: max activity

C[C@@H]1CN([C@@H](C)CO)C(=O)Cc2cc(N(C)C)ccc2O[C@H]1CN(C)Cc1ccc(Oc2ccccc2)cc1
inactive: [1] | [2] | [3] | [4] | [5] | [6] -11.3% [at 4.2 µM, stronger effect = lower value] | [7] | [8] | [9]

C[C@H]1CCCCO[C@@H](CN(C)C)[C@@H](C)CN([C@@H](C)CO)C(=O)c2cc(NC(=O)Nc3ccc(C(F)(F)F)cc3)ccc2O1
inactive: [1] | [2] | [3] | [4] | [5] | [6] -16.2% [at 8 µM, stronger effect = lower value] | [7] | [8] | [9]

C[C@@H]1CN([C@@H](C)CO)C(=O)c2cc(NS(=O)(=O)c3ccc(F)cc3)ccc2O[C@@H](C)CCCCO[C@H]1CN(C)Cc1ccc(C(F)(F)F)cc1
inactive: [1] | [2] | [3] | [4] | [5] | [6] -20.3% [at 0.26 µM, stronger effect = lower value] | [7] | [8] | [9]

C[C@@H]1CCCCO[C@H](CN(C)Cc2ccc(C(F)(F)F)cc2)[C@H](C)CN([C@H](C)CO)C(=O)c2cc(NC(=O)Nc3ccc(F)cc3)ccc2O1
inactive: [1] | [2] | [3] | [4] | [5] | [6] 10.2% [at 1 µM, stronger effect = lower value] | [7] | [8] | [9]

C[C@@H]1CN([C@H](C)CO)C(=O)c2c(c3ccccc3n2C)-c2ccccc2CO[C@@H]1CN(C)C
inactive: [1] | [2] | [3] | [4] | [5] | [6] 18.1% [at 0.5 µM, stronger effect = lower value] | [7] | [8] | [9]

Cc1ccc(S(=O)(=O)Nc2ccc3c(c2)C(=O)N([C@@H](C)CO)C[C@@H](C)[C@@H](CN(C)Cc2ccc(C(F)(F)F)cc2)OCCCC[C@@H](C)O3)cc1
inactive: [1] | [2] | [3] | [4] | [5] | [6] -26.4% [at 8 µM, stronger effect = lower value] | [7] | [8] | [9]

C[C@@H]1CCCCO[C@@H](CN(C)C(=O)C2CCCCC2)[C@H](C)CN([C@H](C)CO)C(=O)c2cc(NC(=O)Nc3ccc(F)cc3)ccc2O1
inactive: [1] | [2] | [3] | [4] | [5] | [6] -21.5% | [7] | [8] | [9]

C[C@@H]1CN([C@H](C)CO)C(=O)c2cc(NC(=O)c3ccncc3)ccc2O[C@@H](C)CCCCO[C@H]1CN(C)Cc1ccc(C(F)(F)F)cc1
inactive: [1] | [2] | [3] | [4] | [5] | [6] 14.3% [at 0.5 µM, stronger effect = lower value] | [7] | [8] | [9]

C[C@@H]1CN([C@@H](C)CO)C(=O)c2cc(NC(=O)NC3CCCCC3)ccc2O[C@@H](C)CCCCO[C@H]1CN(C)Cc1ccc(C(F)(F)F)cc1
inactive: [1] | [2] | [3] | [4] | [5] | [6] -25.9% | [7] | [8] | [9]

C[C@@H]1CCCCO[C@H](CN(C)S(=O)(=O)c2ccc(Cl)cc2)[C@@H](C)CN([C@@H](C)CO)C(=O)c2cc(NC(=O)CCC(F)(F)F)ccc2O1
inactive: [1] | [2] | [3] | [4] | [5] | [6] 17.2% [at 2.1 µM, stronger effect = lower value] | [7] | [8] | [9]

O=C(Nc1cccc(F)c1)N[C@@H]1CC[C@@H](CCNS(=O)(=O)c2cccc(Cl)c2)O[C@@H]1CO
inactive: [1] | [2] | [3] | [4] | [5] | [6] -20.4% [at 0.5 µM, stronger effect = lower value] | [7] | [8] | [9]

C[C@@H]1CN([C@H](C)CO)C(=O)Cc2cc(NC(=O)Nc3ccc(F)cc3)ccc2O[C@H]1CN(C)C(=O)Nc1ccc(C(F)(F)F)cc1
inactive: [1] | [2] | [3] | [4] | [5] | [6] -34.3% | [7] | [8] | [9]

COc1cccc(-c2ccc3c(c2)[C@@H]2[C@@H](CCN2C(=O)NC2CCCCC2)[C@H](CO)N3C)c1
inactive: [1] | [2] | [3] | [4] | [5] | [6] -16.7% [at 2.1 µM, stronger effect = lower value] | [7] | [8] | [9]

C[C@@H]1CN([C@@H](C)CO)C(=O)c2cc(NC(=O)Nc3ccc4c(c3)OCO4)ccc2O[C@@H]1CN(C)C(=O)Nc1ccc(C(F)(F)F)cc1
inactive: [1] | [2] | [3] | [4] | [5] | [6] 51.3% [at 0.26 µM, stronger effect = lower value] | [7] | [8] | [9]

COc1ccc(S(=O)(=O)Nc2ccc3c(c2)C(=O)N([C@@H](C)CO)C[C@H](C)[C@H](CN(C)Cc2ccc(C(F)(F)F)cc2)OCCCC[C@@H](C)O3)cc1
inactive: [1] | [2] | [3] | [4] | [5] | [6] 26.1% | [7] | [8] | [9]

Cc1ccc(S(=O)(=O)N(C)C[C@H]2Oc3c(NC(=O)Nc4ccc(F)cc4)cccc3C(=O)N([C@@H](C)CO)C[C@H]2C)cc1
inactive: [1] | [2] | [3] | [4] | [5] | [6] -10.2% | [7] | [8] | [9]

C[C@@H]1CCCCO[C@@H](CN(C)S(=O)(=O)c2ccc(Cl)cc2)[C@H](C)CN([C@@H](C)CO)C(=O)c2cc(NS(=O)(=O)c3ccc(Cl)cc3)ccc2O1
inactive: [1] | [2] | [3] | [4] | [5] | [6] -34.3% [at 16 µM, stronger effect = lower value] | [7] | [8] | [9]

C[C@@H]1CCCCO[C@H](CN(C)S(=O)(=O)c2ccc(Cl)cc2)[C@@H](C)CN([C@@H](C)CO)C(=O)c2cc(NC(=O)Nc3ccc(C(F)(F)F)cc3)ccc2O1
inactive: [1] | [2] | [3] | [4] | [5] | [6] 9.63% [at 2.1 µM, stronger effect = lower value] | [7] | [8] | [9]

C[C@@H]1CN([C@@H](C)CO)C(=O)Cc2cc(NS(=O)(=O)c3ccc(F)cc3)ccc2O[C@H]1CN(C)Cc1ccc(Oc2ccccc2)cc1
inactive: [1] | [2] | [3] | [4] | [5] | [6] -22.3% [at 4.2 µM, stronger effect = lower value] | [7] | [8] | [9]

C[C@H](CO)N1C[C@H](C)[C@@H](CN(C)C(=O)NC2CCCCC2)Oc2cc(C#Cc3ccc(F)cc3)ccc2S1(=O)=O
inactive: [1] | [2] | [3] | [4] | [5] | [6] 10.3% [at 2.1 µM, stronger effect = lower value] | [7] | [8] | [9]

C[C@@H]1CN([C@H](C)CO)C(=O)c2cc(NC(=O)Nc3ccc(C(F)(F)F)cc3)ccc2O[C@@H](C)CCCCO[C@H]1CN(C)C(=O)Nc1ccc(F)cc1
inactive: [1] | [2] | [3] | [4] | [5] | [6] -1.73% | [7] | [8] | [9]

C[C@H](CO)N1C[C@H](C)[C@@H](CN(C)C(=O)Nc2ccc(F)cc2)OCc2ccccc2-c2c(n(C)c3ccccc23)C1=O
inactive: [1] | [2] | [3] | [4] | [5] | [6] 31.5% | [7] | [8] | [9]

C[C@@H]1CCCCO[C@@H](CN(C)Cc2ccc(Cl)c(Cl)c2)[C@H](C)CN([C@H](C)CO)C(=O)c2cc(NC(=O)Nc3ccccc3)ccc2O1
inactive: [1] | [2] | [3] | [4] | [5] | [6] 13.2% [at 0.5 µM, stronger effect = lower value] | [7] | [8] | [9]

C[C@@H]1CCCCO[C@@H](CN(C)C(=O)C2CCCCC2)[C@H](C)CN([C@H](C)CO)C(=O)c2cc(NS(=O)(=O)c3ccc(Cl)cc3)ccc2O1
inactive: [1] | [2] | [3] | [4] | [5] | [6] -13.3% [at 0.5 µM, stronger effect = lower value] | [7] | [8] | [9]

Cc1ccc(S(=O)(=O)N[C@@H]2C=C[C@@H](CC(=O)N3CCC(Cc4ccccc4)CC3)O[C@@H]2CO)cc1
inactive: [1] | [2] | [3] | [4] | [5] | [6] -14.5% [at 16 µM, stronger effect = lower value] | [7] | [8] | [9]

C[C@@H]1CCCCO[C@H](CN(C)C(=O)Nc2ccc(F)cc2)[C@@H](C)CN([C@@H](C)CO)C(=O)c2cc(NC(=O)Nc3ccc(C(F)(F)F)cc3)ccc2O1
inactive: [1] | [2] | [3] | [4] | [5] | [6] 19.8% [at 0.26 µM, stronger effect = lower value] | [7] | [8] | [9]

C[C@@H]1CN([C@H](C)CO)C(=O)c2cc(NC(=O)Nc3ccc(C(F)(F)F)cc3)ccc2O[C@@H](C)CCCCO[C@H]1CN(C)Cc1ccc(Cl)c(Cl)c1
inactive: [1] | [2] | [3] | [4] | [5] | [6] 8.01% [at 8 µM, stronger effect = lower value] | [7] | [8] | [9]

CCCC(=O)Nc1ccc2c(c1)C(=O)N(C)C[C@@H](OC)[C@H](C)CN(Cc1ccc(-c3ccccn3)cc1)[C@H](C)CO2
inactive: [1] | [2] | [3] | [4] | [5] | [6] 8.7% [at 0.5 µM, stronger effect = lower value] | [7] | [8] | [9]
